# In PubChem BioAssay (NCATS):
# Where “and” joins values, the source holds several entries; their conditions need not be identical. Equal entries are not always repeated. Results filed as inconclusive are left out. Where a call stands in place of a potency, no number is given. Calls of active or inactive are those of the source. Unless noted, calls follow the shape of the dose curve; as a rule, active = well fitted curve in the direction sought with a large enough effect; inconclusive = small, poorly fitted or top-dose-only effect, or another doubt; inactive = no such curve, though single readings can be large; an effect the other way counts as inactive or inconclusive.
# Experiments:
# [1] = target: Flap endonuclease 1 (Homo sapiens) (UniProt P39748); assay: qHTS Validation Assay for the Inhibitors of Human Flap endonuclease 1 (FEN1) (AID 488816); also: potency is read from the fitted curve at half-maximal effect
# Sequence of Flap endonuclease 1 (Homo sapiens) (P39748 whole entry, looked up): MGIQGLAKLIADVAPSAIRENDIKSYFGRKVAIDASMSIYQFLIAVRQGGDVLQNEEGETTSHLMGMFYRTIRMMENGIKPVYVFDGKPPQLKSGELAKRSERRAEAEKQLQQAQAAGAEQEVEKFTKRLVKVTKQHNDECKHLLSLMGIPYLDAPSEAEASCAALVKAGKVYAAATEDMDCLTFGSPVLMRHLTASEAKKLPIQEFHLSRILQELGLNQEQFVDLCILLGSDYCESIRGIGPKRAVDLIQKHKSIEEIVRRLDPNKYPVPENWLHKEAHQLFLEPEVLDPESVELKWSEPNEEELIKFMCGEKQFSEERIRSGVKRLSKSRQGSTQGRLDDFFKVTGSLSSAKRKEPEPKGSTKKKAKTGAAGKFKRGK
# How it was run: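 qHTS format: compounds and 10 nM FEN1 incubated 15 min at room temperature before adding 50 nM substrate. Cleavage followed by reads at 0 and 15 min; normalized data fitted to a four-parameter Hill curve.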
# [2] = target: Arylsulfatase A (Homo sapiens) (UniProt P15289); assay: qHTS screen for enhancers of Arylsulfatase A (ASA1): LOPAC Validation Assay (AID 720538)
# Sequence of Arylsulfatase A (Homo sapiens) (P15289 whole entry, looked up): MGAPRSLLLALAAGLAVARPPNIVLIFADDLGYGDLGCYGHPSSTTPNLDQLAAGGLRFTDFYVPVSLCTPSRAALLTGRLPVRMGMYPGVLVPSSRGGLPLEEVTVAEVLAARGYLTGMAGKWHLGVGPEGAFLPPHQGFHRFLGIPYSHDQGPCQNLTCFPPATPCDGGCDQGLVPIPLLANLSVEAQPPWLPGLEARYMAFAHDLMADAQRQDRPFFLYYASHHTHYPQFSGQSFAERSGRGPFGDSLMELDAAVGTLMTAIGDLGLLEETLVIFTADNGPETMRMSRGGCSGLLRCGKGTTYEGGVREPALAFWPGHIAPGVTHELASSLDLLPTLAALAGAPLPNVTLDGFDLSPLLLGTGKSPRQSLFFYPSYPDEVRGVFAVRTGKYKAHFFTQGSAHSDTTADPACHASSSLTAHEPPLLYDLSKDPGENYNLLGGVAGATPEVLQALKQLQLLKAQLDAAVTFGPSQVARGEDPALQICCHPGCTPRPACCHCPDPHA
# How it was run: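 Enhancer assay in patient-derived MLD fibroblasts carrying ASA-I179S: 48 h compound exposure at 37 C, then 14 h room-temperature pNCS turnover (0.5 mM final) in lysis buffer. Read by fluorescence at 525/598 nm after NaOH stop.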
# [3] = qHTS for differential inhibitors of proliferation of Plasmodium falciparum line GB4 (AID 1816); details: Potency: Plasmodium falciparum GB4 proliferation inhibition;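 also: potency is read from the fitted curve at half-maximal effect; parasite growth measured after 72 h incubation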
# [4] = Cell Viability - Jurkat (AID 426;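 active = dose-dependent loss of cell ATP signal giving a full or clear fitted curve, ranked by lower potency value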;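 also: potency is read from the fitted curve at half-maximal effect; cells exposed to compound for 40 hours at 37 °C before ATP read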); details: qHTS
# How it was run: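 Luminescent ATP read-out (CellTiter-Glo, 20 min at room temperature) after 40 hr compound exposure at 37 °C of Jurkat E6-1 cells, 5000/well. Decreased ATP taken as cytotoxicity; AC50 from standard Hill equation.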
# [5] = Cell Viability - H-4-II-E (AID 543);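 also: cells exposed to compound for 40 hours; nearly all actives have a fitted effect of over 35% in size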
# How it was run: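 qHTS, rat hepatoma H-4-II-E, 1500 cells/well; 40 hr compound exposure, 37 °C; CellTiter-Glo ATP luminescence after 20 min RT; AC50 by standard Hill fit.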
# [6] = Cell Viability - SH-SY5Y (AID 544);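 also: cells exposed to compound for 40 hours; nearly all actives have a fitted effect of over 55% in size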
# How it was run: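 SH-SY5Y, 1500 cells/well, 5 hr pre-incubation 37 °C; cpd 40 hr 37 °C; CellTiter-Glo 20 min RT; luminescence (ATP) read. qHTS concentration-response, Hill fit → AC50. Tamoxifen, doxorubicin as positive controls.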
# [7] = Cell Viability - LYMP2-022 (AID 987); also: nearly all actives have a fitted effect of over 55% in size
# How it was run: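 Luminescent ATP read-out (CellTiter-Glo, 30 min, RT) after 24 hr, 37 C compound exposure of 2500 human lymphoblastoid cells/well in complete medium. Cytotoxicity taken as concentration-dependent ATP loss; AC50 from standard Hill equation.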
# [8] = Cell Viability - LYMP2-024 (AID 988); also: nearly all actives have a fitted effect of over 60% in size
# How it was run: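 ATP-based luminescence (CellTiter-Glo, 30 min RT) after 24 h compound exposure at 37 C of 2500 lymphoblastoid cells/well; decrease in ATP taken as cytotoxicity. qHTS concentration-response fitted to standard Hill equation for AC50.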
# [9] = target: Estrogen receptor (Homo sapiens) (UniProt P03372); assay: qHTS assay for small molecule antagonists of estrogen receptor alpha signaling (AID 588513; active = well fitted curve in the direction sought with a large enough effect in the signal ratio, with a control signal flat, not every such curve was filed as active; the % refers to the signal ratio)
# Sequence of Estrogen receptor (Homo sapiens) (P03372 whole entry, looked up): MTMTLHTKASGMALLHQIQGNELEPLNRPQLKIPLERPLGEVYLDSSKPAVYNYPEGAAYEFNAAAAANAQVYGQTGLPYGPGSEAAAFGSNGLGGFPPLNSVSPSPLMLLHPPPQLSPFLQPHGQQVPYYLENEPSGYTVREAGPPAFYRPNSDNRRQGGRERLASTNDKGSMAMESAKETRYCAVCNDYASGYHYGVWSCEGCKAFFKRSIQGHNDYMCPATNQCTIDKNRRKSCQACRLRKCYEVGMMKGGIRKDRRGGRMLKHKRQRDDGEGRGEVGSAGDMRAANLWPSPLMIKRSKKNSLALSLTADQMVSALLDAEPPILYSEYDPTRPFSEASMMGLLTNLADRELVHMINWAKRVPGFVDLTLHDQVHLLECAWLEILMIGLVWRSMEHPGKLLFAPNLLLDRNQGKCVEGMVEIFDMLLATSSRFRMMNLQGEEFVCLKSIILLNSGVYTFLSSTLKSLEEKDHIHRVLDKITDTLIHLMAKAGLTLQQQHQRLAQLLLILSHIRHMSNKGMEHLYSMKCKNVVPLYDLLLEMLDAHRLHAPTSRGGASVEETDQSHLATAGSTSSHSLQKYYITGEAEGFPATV
# How it was run: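 Antagonist mode: inhibition of 0.5 nM 17-beta-estradiol-driven beta-lactamase reporter in HEK 293 ER-alpha-UAS-bla cells, 18 h at 37C, CCF4 readout after 2 h at RT. Normalised to estradiol and DMSO; titration fitted to Hill.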
# [10] = target: Bile acid receptor (Homo sapiens) (UniProt Q96RI1); assay: qHTS assay for small molecule antagonists of farnesoid X receptor signaling (AID 588526; calls by dose curve)
# Sequence of Bile acid receptor (Homo sapiens) (Q96RI1 whole entry, looked up): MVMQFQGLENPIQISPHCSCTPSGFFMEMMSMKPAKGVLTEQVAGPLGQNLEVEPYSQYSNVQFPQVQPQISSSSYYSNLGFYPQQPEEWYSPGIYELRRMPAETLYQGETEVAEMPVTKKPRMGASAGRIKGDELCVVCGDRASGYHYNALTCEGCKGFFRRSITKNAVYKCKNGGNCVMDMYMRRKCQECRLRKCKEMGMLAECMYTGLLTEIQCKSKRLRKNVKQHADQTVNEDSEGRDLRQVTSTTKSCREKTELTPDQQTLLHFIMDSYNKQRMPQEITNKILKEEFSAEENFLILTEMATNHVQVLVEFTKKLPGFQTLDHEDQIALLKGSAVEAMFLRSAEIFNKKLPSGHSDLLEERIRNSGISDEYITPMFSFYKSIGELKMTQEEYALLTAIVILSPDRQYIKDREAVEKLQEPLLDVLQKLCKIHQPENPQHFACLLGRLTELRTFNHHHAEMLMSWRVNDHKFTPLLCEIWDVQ
# How it was run: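 Beta-lactamase reporter antagonist mode: HEK293T FXR-UAS-bla cells, titrated compound, CDCA stimulation, 16 h 37 C, CCF4 dye 2 h RT. Data normalized to CDCA 50 uM and DMSO; Hill-fit IC50.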
# [11] = target: Bile acid receptor (Homo sapiens) (UniProt Q96RI1); assay: qHTS assay for small molecule agonists of farnesoid X receptor signaling (AID 588527; calls by dose curve; also: series mostly up to about 77 µM); details: HEK293T FXR-UAS-bla, beta-lactamase ratio, 16 h; activation: stronger effect = higher value
# How it was run: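 Agonist-mode beta-lactamase reporter in GeneBLAzer FXR-UAS-bla HEK293T cells, titration up to 92 uM, 16 h exposure at 37 C, CCF4 fluorescence. Response scaled to DMSO (0%) and 100 uM chenodeoxycholic acid (100%), then Hill-fitted for EC50 and efficacy.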
# [12] = qHTS assay for environmental chemicals that activate the Aryl hydrocarbon Receptor (AhR) signaling pathway (AID 651777); details: 1A2-DRE human hepatoma cells, luciferase, 24 h; activation: stronger effect = higher value; also: nearly all actives have a fitted effect of over 15% in size
# How it was run: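 Human hepatoma 1A2-DRE cells stably carrying a DRE/CYP1A2 promoter–luciferase reporter, 1,200 cells/well, exposed to compound 24 hr at 37 C. Luciferase read by One-Glo luminescence after 30 min at room temperature; increased signal marks AhR activation.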
# [13] = target: Voltage-gated inwardly rectifying potassium channel KCNH2 (Homo sapiens) (UniProt Q12809); assay: qHTS Assay for Small Molecule Inhibitors of the Human hERG Channel Activity (AID 588834);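 also: lower thallium flux fluorescence means stronger hERG block; nearly all actives have a fitted effect of over 50% in size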; also: potency is read from the fitted curve at half-maximal effect
# Sequence of Voltage-gated inwardly rectifying potassium channel KCNH2 (Homo sapiens) (Q12809 whole entry, looked up): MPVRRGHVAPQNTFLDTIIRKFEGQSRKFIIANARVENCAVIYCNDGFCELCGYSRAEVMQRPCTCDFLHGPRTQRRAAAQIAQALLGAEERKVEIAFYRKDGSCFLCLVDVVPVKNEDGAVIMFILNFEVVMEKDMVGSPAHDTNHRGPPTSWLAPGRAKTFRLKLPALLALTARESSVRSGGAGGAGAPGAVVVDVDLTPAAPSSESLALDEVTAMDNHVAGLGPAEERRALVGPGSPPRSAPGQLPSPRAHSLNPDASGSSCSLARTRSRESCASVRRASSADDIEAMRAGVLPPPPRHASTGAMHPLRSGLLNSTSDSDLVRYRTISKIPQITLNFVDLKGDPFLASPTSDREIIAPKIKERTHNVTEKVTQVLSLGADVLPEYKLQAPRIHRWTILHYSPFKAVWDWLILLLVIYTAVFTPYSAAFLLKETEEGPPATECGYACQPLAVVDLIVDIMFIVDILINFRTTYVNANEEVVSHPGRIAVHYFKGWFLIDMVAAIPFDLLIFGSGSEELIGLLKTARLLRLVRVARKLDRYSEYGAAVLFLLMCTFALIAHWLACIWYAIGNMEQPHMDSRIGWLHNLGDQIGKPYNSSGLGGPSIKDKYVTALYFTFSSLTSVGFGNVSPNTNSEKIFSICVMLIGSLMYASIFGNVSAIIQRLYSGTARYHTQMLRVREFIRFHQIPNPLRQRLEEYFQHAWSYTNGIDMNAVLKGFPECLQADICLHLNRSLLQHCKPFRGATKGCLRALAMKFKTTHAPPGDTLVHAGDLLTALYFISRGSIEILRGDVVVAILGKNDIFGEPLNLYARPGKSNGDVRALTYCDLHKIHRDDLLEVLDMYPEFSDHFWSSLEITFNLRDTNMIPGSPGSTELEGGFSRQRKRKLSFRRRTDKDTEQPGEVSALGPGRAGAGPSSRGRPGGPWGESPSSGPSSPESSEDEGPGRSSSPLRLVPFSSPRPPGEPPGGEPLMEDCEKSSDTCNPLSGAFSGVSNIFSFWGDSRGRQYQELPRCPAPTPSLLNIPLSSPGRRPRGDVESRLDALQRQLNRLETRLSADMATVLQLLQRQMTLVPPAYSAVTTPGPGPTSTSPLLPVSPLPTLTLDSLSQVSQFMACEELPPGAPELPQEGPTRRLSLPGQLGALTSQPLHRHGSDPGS
# How it was run: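 hERG block measured as reduced thallium-dye (FluxOR) fluorescence after stimulation buffer addition, read over 2 min. Cells were hERG-BacMam-transduced U2OS exposed to compound ~10 min […]; concentration-response fitted with Hill equation for AC50.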
# [14] = target: Mitogen-activated protein kinase 10 (Mus musculus) (UniProt Q61831); assay: JNK3 AlphaScreen Assay (AID 530; active = well fitted curve in either direction with a large enough effect, not every such curve was filed as active;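 also: kinase came from lysate of stimulated human HepG2 cells; signal reports phosphorylation of biotinylated GST-cJun 1-79 at Ser73 with 10 µM ATP; series mostly up to about 57 µM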)
# How it was run: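 Kinase buffer: 20 mM Tris-HCl pH 7.6, 10 mM MgCl2, 1 mM DTT, 0.1 mM Na3VO4, 0.01% Tween-20; ATP 10 uM. Substrate biotin-GST-cJun(1-79), enzyme from activated HepG2 lysates. Detection by Ser73 phospho-antibody AlphaScreen.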
# [15] = Cell Viability - LYMP2-012 (AID 982);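 also: cellular ATP by luciferase luminescence where a drop means cytotoxicity; cells exposed to compound for one day before reading; nearly all actives have a fitted effect of over 55% in size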
# [16] = Cell Viability - LYMP2-014 (AID 983); also: series mostly up to about 92 µM; nearly all actives have a fitted effect of over 50% in size
# How it was run: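 2500 cells/well, 5 hr 37 C; cpd 24 hr 37 C, complete medium; CellTiter-Glo 30 min RT, luminescence; ATP loss = toxicity; AC50 via Hill eqn; tetraoctylammonium bromide positive control.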
# [17] = Cell Viability - LYMP2-016 (AID 984); also: nearly all actives have a fitted effect of over 55% in size
# How it was run: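 Cytotoxicity was scored by luminescent ATP content (CellTiter-Glo) after 24 h compound exposure at 37 C of a human lymphoblastoid line at 2500 cells/well. Concentration-response data were fitted to the Hill equation for AC50.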
# [18] = Cell Viability - LYMP2-018 (AID 985); also: nearly all actives have a fitted effect of over 50% in size
# How it was run: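 2500 cells/well; 5 hr 37 C; cmpd 24 hr 37 C, complete medium; CellTiter-Glo 30 min RT; luminescence. Tetraoctylammonium bromide positive control. AC50 via Hill fit.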
# [19] = qHTS assay for small molecule activators of the nuclear factor-kappa B (NF-kB) signaling pathway (AID 651749; active = well fitted activation curve with a large enough effect in the signal ratio; the % refers to the signal ratio; also: series mostly up to about 77 µM); details: NF-kB-bla ME-180 cells, beta-lactamase FRET ratio, 16 h; activation: stronger effect = higher value
# How it was run: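 FRET-based beta-lactamase detection in ME-180 cells reports NF-kB response-element-driven transcription following overnight (16 hr) compound treatment.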
# [20] = Nrf2 qHTS screen for inhibitors: Validation (AID 493153; active = well fitted inhibition curve with a large enough effect in the main read-out, with a control signal flat, not every such curve was filed as active; also: potency is read from the fitted curve at half-maximal effect); details: Potency: luciferase luminescence; viability change: measured here: cytotoxicity max response
# How it was run: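 Concentration-response test in A549 ARE_Fluc reporter cells (5% FBS OPTI-MEM), compound exposure 18-24 h at 37°C, 5% CO2. Cell viability measured first by CellTiter-Fluor fluorescence; ARE-driven luciferase luminescence then measured as Nrf2 activity.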
smiles,measurement,setting,value
Oc1ccccc1O,Potency,[1],5.97 µM (active)
NO,Potency,[2],inactive
N#C/C(=C\c1ccc(O)c(O)c1)C(=O)NCCCNC(=O)/C(C#N)=C/c1ccc(O)c(O)c1,Potency,[3],2.24 µM (active)
same,Potency,[1],0.67 µM (active)
CC(C)COC(=O)c1ccccc1C(=O)OCC(C)C,Potency,[4],> 92 µM (inactive)
same,outcome,[5],inactive
same,outcome,[6],inactive
same,outcome,[7],inactive
same,outcome,[8],inactive
same,Potency,[9],inactive
same,Potency,[10],inactive
same,activation,[11],-1.69% (inactive)
same,activation,[12],0.543% (inactive)
CN1[C@@H](CC(=O)c2ccccc2)CCC[C@H]1C[C@H](O)c1ccccc1,Potency,[3],10 µM (active)
same,Potency,[1],inactive
same,Potency,[13],4.47 µM (active)
same,Potency,[2],inactive
CCOC(=O)c1ccccc1N,Potency,[4],> 92 µM (inactive)
same,outcome,[14],inactive
same,outcome,[5],inactive
same,outcome,[6],inactive
same,outcome,[15],inactive
same,outcome,[16],inactive
same,outcome,[17],inactive
same,outcome,[18],inactive
same,outcome,[7],inactive
same,outcome,[8],inactive
same,Potency,[9],inactive
same,Potency,[10],inactive
same,activation,[11],-0.579% (inactive)
same,Potency,[13],inactive
same,activation,[12],1.49% (inactive)
Oc1ccccc1Cl,Potency,[4],> 92 µM (inactive)
same,outcome,[14],inactive
same,outcome,[5],inactive
same,outcome,[6],inactive
same,outcome,[15],inactive
same,outcome,[16],inactive
same,outcome,[17],inactive
same,outcome,[18],inactive
same,outcome,[7],inactive
same,outcome,[8],inactive
same,Potency,[13],inactive
same,activation,[19],-1.13% (inactive)
same,activation,[12],0.249% (inactive)
COC1=CC(=O)OC(CCc2ccc3c(c2)OCO3)C1 (configuration not stated),outcome,[14],inactive
same,outcome,[16],inactive
same,outcome,[17],inactive
same,Potency,[9],inactive
same,Potency,[10],inactive
same,Potency,[13],inactive
same,activation,[19],-0.795% (inactive)
same,activation,[12],9.51% (inactive)
Nc1nc2[nH]c(=O)cnc2c(=O)[nH]1,Potency,[20],inactive
same,viability change,[20],-3.53%
COc1cc([C@@H]2c3cc4c(cc3[C@H](O)C3COC(=O)[C@@H]32)OCO4)cc(OC)c1OC (some centres not stated),Potency,[3],12.6 µM (active)
Brc1c(Br)c(Br)c2n[nH]nc2c1Br,Potency,[1],inactive
same,Potency,[20],18.4 µM (active)
same,viability change,[20],-14.6%
c1ccc(Nc2ccc3ccccc3c2)cc1,outcome,[14],inactive
same,outcome,[15],inactive
same,outcome,[16],inactive
same,outcome,[17],inactive
same,outcome,[18],inactive
same,outcome,[7],inactive
same,outcome,[8],inactive
same,Potency,[9],inactive
same,Potency,[10],inactive
same,activation,[11],5.18% (inactive) and -0.414% (inactive)
same,Potency,[13],25.1 µM (active)
same,activation,[19],0.513% (inactive) and 2.05% (inactive)
CC(=O)/C=C/c1ccccc1,Potency,[4],> 92 µM (inactive)
same,outcome,[14],inactive
same,outcome,[5],inactive
same,outcome,[6],inactive
same,outcome,[15],inactive
same,outcome,[16],inactive
same,outcome,[17],inactive
same,outcome,[18],inactive
same,outcome,[7],inactive
same,outcome,[8],inactive
same,Potency,[13],inactive
same,activation,[19],-1.47% (inactive)
same,activation,[12],-0.449% (inactive)
Nc1nc2ccc(Cl)cc2c2nc(-c3ccco3)nn12,Potency,[20],inactive
same,viability change,[20],11.1%
same,Potency,[2],inactive
c1ccc2c(c1)-c1cccc3cccc-2c13,Potency,[4],> 92 µM (inactive)
same,outcome,[5],inactive
same,outcome,[6],inactive
same,outcome,[15],inactive
same,outcome,[16],inactive
same,outcome,[17],inactive
same,outcome,[18],inactive
same,outcome,[7],inactive
same,outcome,[8],inactive
same,activation,[19],0.379% (inactive)
CCCCCCCCCC[Si](C)(C)CCC(=O)NC(Cc1ccc(C)cc1)c1ccccc1 (configuration not stated),Potency,[3],2.24 µM (active)
Cn1ccnc1,Potency,[1],inactive
CC(=O)C(C)=O,activation,[11],0.539% (inactive)
same,Potency,[2],inactive
O=C(O)CNC(=O)C(CS)Cc1ccccc1 (configuration not stated),Potency,[2],inactive
